Measured values taken from PMC4336329 (PLoS ONE, 2015).
Out of some 310,000 compounds screened, about 14,000 (4.5%) showed an effect of 50% or more. The effect is printed as a negative number. The sample holds strong results, similar compounds and a random draw of the others, so the mix is not that of the screen.

Target: human ether-à-go-go-related gene (hERG) potassium channel (human, UniProt Q12809)
Experiment: primary screen, population patch clamp on CHO cells stably expressing hERG; higher = less effect of the substance
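Note: peak tail current of the secondary pulse compared with the same well before compound.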

Sequence of human ether-à-go-go-related gene (hERG) potassium channel (Q12809 whole entry, looked up): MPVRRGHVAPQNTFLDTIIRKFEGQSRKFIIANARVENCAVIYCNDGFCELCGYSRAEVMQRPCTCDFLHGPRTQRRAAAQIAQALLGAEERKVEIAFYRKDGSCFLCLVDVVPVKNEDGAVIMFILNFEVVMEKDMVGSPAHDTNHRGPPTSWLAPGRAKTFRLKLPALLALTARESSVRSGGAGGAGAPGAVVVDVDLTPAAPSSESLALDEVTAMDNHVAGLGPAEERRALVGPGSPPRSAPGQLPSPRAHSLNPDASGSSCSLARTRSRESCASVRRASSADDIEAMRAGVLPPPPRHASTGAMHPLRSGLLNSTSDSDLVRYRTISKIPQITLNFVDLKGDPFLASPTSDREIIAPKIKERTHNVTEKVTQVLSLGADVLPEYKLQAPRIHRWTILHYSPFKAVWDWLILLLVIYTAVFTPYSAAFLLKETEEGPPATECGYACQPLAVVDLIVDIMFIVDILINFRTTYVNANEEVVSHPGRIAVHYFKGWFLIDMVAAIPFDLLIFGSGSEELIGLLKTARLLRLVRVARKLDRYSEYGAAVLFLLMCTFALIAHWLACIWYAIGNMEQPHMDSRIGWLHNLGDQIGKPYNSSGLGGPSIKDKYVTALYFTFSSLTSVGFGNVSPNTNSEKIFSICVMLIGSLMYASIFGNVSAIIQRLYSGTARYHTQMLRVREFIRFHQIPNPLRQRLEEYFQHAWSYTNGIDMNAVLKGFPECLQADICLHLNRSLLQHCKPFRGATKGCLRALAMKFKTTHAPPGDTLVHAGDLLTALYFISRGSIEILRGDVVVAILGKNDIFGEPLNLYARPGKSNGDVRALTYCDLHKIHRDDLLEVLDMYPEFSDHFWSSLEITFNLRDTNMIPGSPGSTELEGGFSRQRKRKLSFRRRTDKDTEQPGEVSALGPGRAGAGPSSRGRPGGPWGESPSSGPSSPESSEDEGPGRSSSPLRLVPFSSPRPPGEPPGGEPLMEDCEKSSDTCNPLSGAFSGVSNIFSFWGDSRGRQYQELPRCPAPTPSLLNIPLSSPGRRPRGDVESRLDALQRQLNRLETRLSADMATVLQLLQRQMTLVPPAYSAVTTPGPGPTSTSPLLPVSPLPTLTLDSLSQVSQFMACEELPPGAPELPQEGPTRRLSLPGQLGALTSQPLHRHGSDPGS

Point of comparison: `CCC(=O)N1N=C(c2cccs2)CC1c1ccc(OC)cc1` (centres unmarked), “hERG current change (%, negative = inhibition) at 10uM” value 15.9%. Against it:
- CN1CCC(=O)N([C@H](CN=[N+]=[N-])Cc2ccccc2)CC1 — higher, 17.9%
- c1cnc2ccc(-c3ccc4ncccc4c3)cc2c1 — lower, -5.61%
- COc1cc(C=O)ccc1OCCOCCOc1ccc(Cl)cc1 — lower, -37.6%
- COc1ccccc1NC(=O)c1ccc(S(=O)(=O)N2CCCC2)cc1 — lower, -20.3%
- CCOC(=O)c1cccc(NC(=O)c2cc3ccccc3o2)c1 — lower, 1.39%
- Cl.O=C1[C@H]2CCCC[C@H]2C(=O)N1CCCCN1CCN(c2nsc3ccccc23)CC1 — lower, -74.3%
- FC(F)(F)C1CCCN(c2nsc3ccccc23)C1 (centres unmarked) — higher, 19.1%
- Cl.c1ccc2c(N3CCNCC3)nsc2c1 — lower, -5.8%
- COc1cccc2nc3cc(C)c(C)cc3nc12 — lower, -7.73%
- COc1ccc(C2CC(c3cccs3)=NN2C(=O)CN2CCCCC2)cc1 (centres unmarked) — lower, -71.9%
- COc1ccc(C2CC(c3cccs3)=NN2C(=O)CCC(=O)O)cc1 (centres unmarked) — lower, 10.5%
- O=C(CN1CCCCC1)N1N=C(c2cccs2)CC1c1cccs1 (centres unmarked) — lower, -58.7%
- CC(=O)N1N=C(c2cccs2)CC1c1cccs1 (centres unmarked) — lower, 5.99%
- O=C(CN1CCOCC1)N1N=C(c2cccs2)CC1c1cccs1 (centres unmarked) — higher, 18.9%
- O=C(CSc1ncn[nH]1)Nc1nc(-c2ccccc2)ns1 — lower, -7.44%
- CCCC(=O)c1cc(F)c(N2CCN(S(=O)(=O)c3ccccc3)CC2)cc1C — lower, 13.2%
- CCOc1ccc(NC(=O)C(C)Sc2nccn2C)cc1 (centres unmarked) — lower, 6.78%
- Cn1cccc1Cc1nnc(SCC(=O)NCC2CCCO2)n1CCc1ccccc1 (centres unmarked) — lower, -10.8%
- CCCn1nc(C(=O)OCC(=O)Nc2cccc(OC)c2)c2ccccc2c1=O — lower, 3.96%
- O=C(O)c1ccc(-n2nnnc2SCc2ccccc2)cc1 — lower, 8.05%
- O=C(O)c1ccc(CSc2nnnn2-c2ccc(F)cc2)cc1 — lower, -9.84%
- CCN(CC)C(CNC(=O)CSc1nnnn1-c1ccc(C)c(C)c1)c1ccco1 (centres unmarked) — lower, -54.5%
- CCN(CC)C(CNC(=O)CSc1nnnn1-c1cccc(F)c1)c1ccco1 (centres unmarked) — lower, -16.4%
- Cc1ccc(-n2nnnc2SCC(=O)NNC(=O)c2ccco2)cc1C — higher, 24.3%
- Cc1ccc(-n2nnnc2SCc2ccc(C(=O)O)cc2)cc1C — lower, -70.7%
- COc1cc(CCc2ccc3c(c2)OCO3)oc(=O)c1 — lower, 4.95%
- Cc1ccc(C2(C)NC(=O)N(CC(=O)NNC(=O)c3ccoc3C)C2=O)cc1 (centres unmarked) — higher, 26.6%
- Cc1nn(CC(=O)NCc2ccccc2)c(=O)c2cccn12 — lower, 9.27%
- O=C(Nc1ccc(OC(F)(F)F)cc1)N1CCN(c2ccnc3cc(Cl)ccc23)CC1 — lower, -72.1%
- Cc1csc2c(N3CCN(C(=O)Nc4ccc(OC(F)(F)F)cc4)CC3)ncnc12 — lower, -32.9%
- O=C(Nc1ccc(Cl)cc1)N1CCCN(c2ccc(C(F)(F)F)cc2[N+](=O)[O-])CC1 — lower, 4.29%
- Cc1csc2ncnc(N3CCN(C(=O)Nc4ccc(OC(F)(F)F)cc4)CC3)c12 — lower, -68%
- O=C(Nc1ccc(C(F)(F)F)cc1)N1CCN(c2ccnc3cc(Cl)ccc23)CC1 — lower, -62.2%
- O=C(Nc1ccc(Cl)cc1)N1CCN(c2ncccn2)CC1 — lower, -13.2%
- CC(C)(C)OC(=O)N1CCCN(C(=O)Nc2ccc(OC(F)(F)F)cc2)CC1 — lower, -22.6%
- Cc1csc2ncnc(N3CCN(C(=S)Nc4ccc(C(F)(F)F)cc4)CC3)c12 — lower, -16.7%
- Cc1ccc(S(=O)(=O)N(C)CC(=O)OCC(=O)NCCN2C(=O)CSC2=O)cc1 — lower, -9.67%
- O=C(c1ccc(Cl)cc1)C(CN1CCCC1)c1ccccc1 (centres unmarked) — lower, -10.3%
- COc1ccc(OC)c(NC(=O)Nc2nnc(N3CCC(C)CC3)s2)c1 — lower, 5.07%
- COc1ccc(CCNC(=O)[C@@H](NC(=O)N2CCn3c2nc2ccccc23)C(C)C)cc1OC — lower, -14.3%
- Cc1ccc(C)c(NS(=O)(=O)c2ccc(OCC(=O)N3CCOCC3)cc2)c1 — lower, -7.34%
- O=C(CCNC(=O)c1ccc([N+](=O)[O-])cc1)NCCc1ccccc1 — lower, -27.8%
- CCOc1ccc(-c2cc(CCCC(=O)NCc3cccnc3)no2)cc1 — lower, -35%
- COc1ccccc1-c1nnc(NC(=O)C(C)Sc2nncn2C)s1 (centres unmarked) — lower, -1.37%
- CCN(CC)c1cc(C)c2cc(NC(=O)c3cccs3)ccc2n1 — lower, -72.2%
- CCN(CC)c1cc(C)c2cc(NC(=O)c3ccccc3F)ccc2n1 — lower, -81.3%
- CCN(CC)c1cc(C)c2cc(NC(=O)c3ccccc3OC)ccc2n1 — lower, -18.6%
- CCN(CC)c1ccc(NC(=O)c2ccccc2F)cc1 — lower, -9.39%
- Cc1nc2ccc(NC(=O)c3cccs3)cc2s1 — higher, 19.8%
- Cc1nc2ccc(NC(=O)c3cccs3)cc2c(=O)n1Cc1ccc(Cl)cc1 — lower, 9.84%
- COc1ccc(Cl)cc1N(CC(=O)Nc1ccc2c(c1)OCO2)S(C)(=O)=O — lower, -24%
- COc1cccc(CNC(=O)Cc2c(C(=O)O)[nH]c3ccccc23)c1 — lower, 8.83%
- COC(=O)[C@H](CC(C)C)NC(=O)Nc1ccccc1F — higher, 16.6%
- Cc1ccccc1Cn1nc(C)c(NC(=O)c2nc3n(n2)C(C(F)F)CC(C)N3)c1C (centres unmarked) — lower, 0.0862%
- O=C(CCN1C(=O)c2ccccc2C1=O)NNC(=O)c1ccc(Cl)cc1Cl — lower, 6.82%
- CN(c1ccccc1)c1nc(N2CCCC2)nc(-n2ccnc2)n1 — lower, -19.5%
- CC(C)Nc1nc(-c2ccccc2)nc(-n2ccnc2)n1 — lower, -0.0673%
- CN(c1ccccc1)c1nc(-n2ccnc2)nc(-n2ccnc2)n1 — lower, -67.7%
- c1ccc(-c2nc(-n3ccnc3)nc(-n3ccnc3)n2)cc1 — lower, -69.4%
- c1ccc(N(c2ccccc2)c2nc(-n3ccnc3)nc(-n3ccnc3)n2)cc1 — lower, -24.2%
- c1ccc(-c2nc(N3CCN(c4ccccc4)CC3)nc(-n3ccnc3)n2)cc1 — lower, -2.66%
- Cc1ccc(S(=O)(=O)N2c3ccccc3CC2C)cc1 (centres unmarked) — lower, 13.4%
- COc1ccc(C(=O)CC(=O)C(=O)NCCc2cccc(C)c2)cc1 — lower, 7.31%
- O=C(C(=O)N1CCN(c2ccccc2)CC1)c1c[nH]c2ccccc12 — lower, 4.09%
- C/C(CC(=O)Nc1ccc2ccccc2c1)=N\NC(=O)c1ccc(O)c(O)c1 — lower, -6.73%
- COCCN1C(=O)CC(NNC(=O)c2ccc(S(=O)(=O)N3CCCC3)cc2)C1=O (centres unmarked) — lower, 10%
- CCOC(=O)C1CCN(C(=O)CS(=O)Cc2nc(-c3ccc(C)cc3)oc2C)CC1 (centres unmarked) — lower, -0.626%
- CCN(C(=O)COC(=O)c1cc(Cl)ccc1OC)c1c(N)n(Cc2ccccc2)c(=O)[nH]c1=O — lower, 4.46%
- O=C(Cc1ccccc1)NN1C(=O)c2ccccc2C1=O — lower, -9.37%
- COc1ccc(CCNC(=O)CSc2nnc3c(n2)[nH]c2ccc(F)cc23)cc1OC — lower, 12.8%
- CNC(=O)NC(=O)COC(=O)CCc1nc(=O)c2ccccc2n1C — lower, -19.2%
- CCc1ccc(NC(=O)COC(=O)CCc2nc3cc(S(=O)(=O)N(CC)CC)ccc3n2C)cc1 — lower, -60%
- Cn1c(CCC(=O)OCC(=O)Nc2ccc(Oc3ccccc3)cc2)nc(=O)c2ccccc21 — lower, -53.3%
- CCN(CC)S(=O)(=O)c1ccc2c(c1)nc(CCC(=O)OCC(=O)Nc1cc(OC)cc(OC)c1)n2C — lower, -48.5%
- CCNC(=O)NC(=O)COC(=O)CCc1nc(=O)c2ccccc2n1C — lower, 4.87%
- CCN(CC)S(=O)(=O)c1ccc2c(c1)nc(CCC(=O)OCC(=O)Nc1c(F)cccc1F)n2C — lower, -34.6%
- CN1CCNC(=O)C1CC(=O)NCCC1=CCCCC1 (centres unmarked) — higher, 18.2%
- Cc1ccc(C(C)C)c(OCc2nnc(SCC(=O)Nc3ncc(C)s3)n2C)c1 — lower, -4.11%
- CN(C)c1nnnn1-c1ccc(OC(F)(F)F)cc1 — lower, -9.73%
- CCCC1(c2ccccc2)NC(=O)N(CC(=O)Nc2cc(S(=O)(=O)N3CCOCC3)ccc2Cl)C1=O (centres unmarked) — lower, -22.6%
- CC(C)(C)NC(=O)N1CCCN(c2ccc(C(F)(F)F)cn2)CC1 — lower, -0.47%
- C[C@H]1C=C(C(=O)NCc2ccccc2)O[C@@H](OCc2ccc(CO)cc2)C1 — lower, -10.5%
- Cc1cc(NC(=O)c2cccc(Oc3ccccc3)c2)n[nH]1 — lower, 1.16%
- COc1ccccc1N(C)S(=O)(=O)c1ccc(C(=O)OCC(=O)NCCC2=CCCCC2)cc1 — lower, -4.24%
- CCCC(=O)NC(C)C(c1cccs1)N1CCN(c2ccccc2)CC1 (centres unmarked) — lower, -7.64%
